# Source: PubChem BioAssay (NCATS)
# Results filed as inconclusive are left out. A call without a number means that no potency is given here. Unmarked numbers belong to inactive results. Activity calls are given as the source filed them. The call rests on the fitted dose curve; in most records, active means well fitted curve in the direction sought with a large enough effect; inconclusive means small, poorly fitted or top-dose-only effect, or another doubt; inactive means no such curve, though single readings can be large; an effect the other way counts as inactive or inconclusive. Peptide text beside a SMILES is read from it.
# Assays:
# [1] = target: Aldehyde dehydrogenase, mitochondrial (Homo sapiens) (UniProt P05091); assay: qHTS for Inhibitors of the Aldehyde Dehydrogenase Family (ALDH2) Primary screen (AID 2061308); further: nearly all actives have a fitted effect of over 55% in size
# [2] = target: Retinaldehyde dehydrogenase 3 (Homo sapiens) (UniProt P47895); assay: qHTS for Inhibitors of the Aldehyde Dehydrogenase Family (ALDH1A3) Primary screen (AID 2061315)
Compound,Potency [1],Potency [2],"activity change, negative = inhibition [1]","activity change, negative = inhibition [2]"
C=C(C)C1=C[C@@]2(C)C(=CC1=O)CC[C@@H](O)[C@@H]2C,inactive,inactive,,
CC(=O)OC1C(C)C2C(OC3OC(CO)C(O)C(O)C3O)OC=C(C(=O)O)C2C1OC(=O)c1ccccc1 (stereo unspecified),inactive,inactive,,
C/C(=C\C=C\C(C)C1CCC2(C)C3CCC4C(C)(C)C(=O)CCC45CC35CCC12C)C(=O)O (stereo unspecified),inactive,inactive,,
CCOC(=O)N1CCC(N2CCC[C@@H](NC(=O)c3ccccc3C)C2)CC1,inactive,inactive,,
COC(=O)C1C(c2ccc(O)cc2)C(C(=O)OC)C1c1ccc(O)cc1 (stereo unspecified),inactive,inactive,,
Cc1nc2sc(C(=O)NCc3ccncc3)c(N)c2c(C)c1Cl,inactive,inactive,,
CC(C)c1cc(-c2ccc(F)c3ccccc23)nc(N)n1,inactive,inactive,,
CCn1cc(C2=NOC(C(=O)Nc3c(C)n(C)n(-c4ccccc4)c3=O)C2)c(C)n1 (stereo unspecified),inactive,inactive,,
CC/C=C/CC1=C(CCCCCCCC(=O)O)CCC1=O,inactive,inactive,,
COc1c(/C=C/C(C)(C)O)ccc2c1C(=O)OCc1cc(C)cc(O)c1O2,inactive,inactive,,
CC(C)C1NC(=O)CNC(=O)C2CCCN2C(=O)C(Cc2c[nH]c3ccccc23)NC(=O)CNC(=O)C(Cc2ccc(O)cc2)NC(=O)CNC1=O (stereo unspecified) (cyclo(GVGYGWP); configuration not given here),inactive,inactive,,
Cc1ccc(Nc2nnc(-c3ccc([N+](=O)[O-])cc3)o2)cc1Cl,inactive,inactive,,
C=CC(C)(CC/C=C(\C)CC/C=C(\C)CC(O)/C=C(\C)C(=O)O)O[C@@H]1O[C@H](CO)[C@@H](O)[C@H](O)[C@H]1O[C@@H]1O[C@H](CO)[C@@H](O)[C@H](O)[C@H]1O (stereo partly specified),inactive,inactive,,
C[C@@H]1O[C@@H](O[C@@H]2[C@@H](O)[C@H](O[C@H]3[C@H](O[C@H]4CC[C@@]5(C)C(CC[C@]6(C)C5CC=C5[C@@H]7CC(C)(C)CC[C@]7(C(=O)O[C@@H]7O[C@H](CO)[C@@H](O)[C@H](O)[C@H]7O)CC[C@]56C)C4(C)C)O[C@H](C(=O)O)[C@@H](O)[C@@H]3O)OC[C@H]2O)[C@H](O)[C@H](O)[C@H]1O (stereo partly specified),inactive,inactive,,
CCCO[C@@H]1O[C@H](CO)[C@@H](O)[C@H](O)[C@H]1O[C@@H]1OC[C@@H](O)[C@H](O)[C@H]1O,inactive,inactive,,
CC1=CC2/C=C(\C)CCC3OC(C)(C)OC3CCC(=O)C23C(=O)NC(CC(C)C)C3C1C (stereo unspecified),inactive,inactive,,
OC[C@H]1O[C@@H](OCc2ccccc2)[C@H](O[C@@H]2OC[C@@H](O)[C@H](O)[C@H]2O)[C@@H](O)[C@@H]1O,inactive,inactive,,
C[C@@H]1O[C@@H](O[C@H]2[C@H](OC(=O)[C@]34CCC(C)(C)C[C@H]3C3=CCC5[C@@]6(C)C[C@H](O)[C@H](O[C@@H]7O[C@H](CO)[C@@H](O)[C@H](O)[C@H]7O)[C@@](C)(CO)C6[C@H](O)C[C@@]5(C)[C@]3(C)C[C@H]4O)OC[C@H](O)[C@@H]2O)[C@H](O)[C@H](O)[C@H]1O[C@@H]1OC[C@@H](O)[C@H](O[C@H]2OC[C@](O)(CO)[C@H]2O)[C@H]1O (stereo partly specified),,,5.31% [at 11.2 µM],-7.49% [at 11.2 µM]
COc1cc(C2Oc3c(OC)cc(CCCO)cc3C2CO)ccc1O[C@H]1O[C@H](C)[C@@H](O)[C@H](O)[C@@H]1O (stereo partly specified),inactive,inactive,,
C[C@]12CCC[C@](C)(C(=O)O)C1[C@@H](O)[C@@H](O)C13CC(CCC12)C(CO)(O[C@@H]1O[C@H](CO)[C@@H](O)[C@H](O)[C@H]1O)C3 (stereo partly specified),inactive,inactive,,
O=C(O)c1ccc(O)c2ncc(N3CCCN(CCc4cccc5ccccc45)CC3)cc12,inactive,inactive,,
C[C@@H]1C(=O)O[C@H]2[C@H]1CC[C@@]1(C)C(=O)C=C[C@](C)(O)[C@H]21,inactive,inactive,,
O=C(Nc1ccc(N(Cc2ccsc2)C(=O)Cn2nnc3ccccc32)cc1)C1CC1,inactive,inactive,,
